# Experimental data: PubChem BioAssay AID1159580 (chemical genetic matrix, 2015)
# Among all 5,500 compounds or so, about 2,000 (36%) were called active. Roughly 18% stayed inconclusive and do not appear here. Some of the results follow. Unmarked numbers belong to inactive results. Cut-off read from the data, not from the text of the source: active = normalized growth mostly below about 0.91 (no sharp cut-off); inconclusive = no clear call, values can overlap the other calls; inactive = mostly above about 0.92.
# Assay: chemical genetic growth profiling, strain panel (AID 1159580);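 note: tested at 20 µM; growth read once vehicle control cultures reached saturation at 30 °C; 1 = growth at the plate median or of vehicle wells; lower values mean less growth of the strain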
# Conditions: S. cerevisiae deletion strains, growth OD
smiles,measurement,setting,value
O=C(OOC(=O)c1ccccc1)c1ccccc1,normalized growth,"locus YAL021C, strain ccr4, stronger effect = lower value",0.969
same,normalized growth,"locus YAL026C, strain drs2, stronger effect = lower value",0.952
same,normalized growth,"locus YAL030W, strain snc1, stronger effect = lower value",0.976
same,normalized growth,"locus YBL061C, strain skt5, stronger effect = lower value",0.962
same,normalized growth,"locus YBR009C, strain hhf1, stronger effect = lower value",0.96
same,normalized growth,"locus YBR023C, strain chs3, stronger effect = lower value",0.977
same,normalized growth,"locus YBR171W, strain sec66, stronger effect = lower value",0.948
same,normalized growth,"locus YBR231C, strain swc5, stronger effect = lower value",0.978
same,normalized growth,"locus YBR279W, strain paf1, stronger effect = lower value",0.991
same,normalized growth,"locus YCL011C, strain gbp2, stronger effect = lower value",0.962
same,normalized growth,"locus YCL016C, strain dcc1, stronger effect = lower value",0.956
same,normalized growth,"locus YCL061C, strain MRC1, stronger effect = lower value",0.96
same,normalized growth,"locus YCL069W, strain vba3, stronger effect = lower value",0.993
same,normalized growth,"locus YCR088W, strain abp1, stronger effect = lower value",0.998
same,normalized growth,"locus YDL005C, strain med2, stronger effect = lower value",0.977
same,normalized growth,"locus YDL040C, strain nat1, stronger effect = lower value",0.992
same,normalized growth,"locus YDR001C, strain nth1, stronger effect = lower value",0.976
same,normalized growth,"locus YDR069C, strain doa4, stronger effect = lower value",0.965
same,normalized growth,"locus YDR137W, strain rgp1, stronger effect = lower value",0.959
same,normalized growth,"locus YDR159W, strain sac3, stronger effect = lower value",0.94
same,normalized growth,"locus YDR195W, strain ref2",1.01
same,normalized growth,"locus YDR297W, strain sur2, stronger effect = lower value",0.982
same,normalized growth,"locus YDR334W, strain swr1, stronger effect = lower value",0.92
same,normalized growth,"locus YDR335W, strain msn5, stronger effect = lower value",0.986
same,normalized growth,"locus YDR392W, strain spt3, stronger effect = lower value",0.933
same,normalized growth,"locus YEL003W, strain gim4, stronger effect = lower value",0.989
same,normalized growth,"locus YEL037C, strain rad23, stronger effect = lower value",0.977
same,normalized growth,"locus YEL061C, strain CIN8 (second series), stronger effect = lower value",0.985
same,normalized growth,"locus YER015W, strain faa2, stronger effect = lower value",0.959
same,normalized growth,"locus YER016W, strain bim1, stronger effect = lower value",0.993
same,normalized growth,"locus YER111C, strain swi4, stronger effect = lower value",0.972
same,normalized growth,"locus YER155C, strain BEM2 (second series), stronger effect = lower value",0.971
same,normalized growth,"locus YFR010W, strain ubp6, stronger effect = lower value",0.948
same,normalized growth,"locus YGL167C, strain pmr1, stronger effect = lower value",0.965
same,normalized growth,"locus YGL173C, strain kem1, stronger effect = lower value",0.956
same,normalized growth,"locus YGL227W, strain vid30, stronger effect = lower value",0.981
same,normalized growth,"locus YGL240W, strain doc1, stronger effect = lower value",0.989
same,normalized growth,"locus YGL253W, strain hxk2, stronger effect = lower value",0.96
same,normalized growth,"locus YHR013C, strain ard1, stronger effect = lower value",0.959
same,normalized growth,"locus YHR027C, strain rpn1, stronger effect = lower value",0.95
same,normalized growth,"locus YHR030C, strain SLT2, stronger effect = lower value",0.842 (active)
same,normalized growth,"locus YHR079C, strain IRE1, stronger effect = lower value",0.799 (active)
same,normalized growth,"locus YHR142W, strain chs7, stronger effect = lower value",0.95
same,normalized growth,"locus YJL092W, strain hpr5, stronger effect = lower value",0.97
same,normalized growth,"locus YJL095W, strain BCK1 (second series), stronger effect = lower value",0.993
same,normalized growth,"locus YJL095W, strain BCK1, stronger effect = lower value",0.812 (active)
same,normalized growth,"locus YJL115W, strain asf1, stronger effect = lower value",0.95
same,normalized growth,"locus YJL129C, strain trk1, stronger effect = lower value",0.991
same,normalized growth,"locus YJL154C, strain vps35, stronger effect = lower value",0.984
same,normalized growth,"locus YJL164C, strain tpk1, stronger effect = lower value",0.983
same,normalized growth,"locus YJL166W, strain qcr8, stronger effect = lower value",0.964
same,normalized growth,"locus YJL187C, strain SWE1, stronger effect = lower value",0.981
same,normalized growth,"locus YJR066W, strain TOR1, stronger effect = lower value",0.82 (active)
same,normalized growth,"locus YKL160W, strain elf1, stronger effect = lower value",0.969
same,normalized growth,"locus YKR026C, strain gcn3, stronger effect = lower value",0.979
same,normalized growth,"locus YKR091W, strain srl3, stronger effect = lower value",0.976
same,normalized growth,"locus YLL001W, strain dnm1, stronger effect = lower value",0.941
same,normalized growth,"locus YLL026W, stronger effect = lower value",0.974
same,normalized growth,"locus YLL041C, strain sdh2, stronger effect = lower value",0.968
same,normalized growth,"locus YLR027C, strain aat2, stronger effect = lower value",0.961
same,normalized growth,"locus YLR113W, strain HOG1, stronger effect = lower value",0.642 (active)
same,normalized growth,"locus YLR221C, strain rsa3, stronger effect = lower value",0.93
same,normalized growth,"locus YLR258W, strain gsy2, stronger effect = lower value",0.991
same,normalized growth,"locus YLR262C, strain YPT6 (second series), stronger effect = lower value",0.976
same,normalized growth,"locus YLR320W, strain mms22, stronger effect = lower value",0.95
same,normalized growth,"locus YLR342W, strain FKS1, stronger effect = lower value",0.971
same,normalized growth,"locus YLR357W, strain rsc2, stronger effect = lower value",0.975
same,normalized growth,"locus YLR370C, strain arc18, stronger effect = lower value",0.954
same,normalized growth,"locus YLR384C, strain iki3, stronger effect = lower value",0.954
same,normalized growth,"locus YML120C, strain ndi1, stronger effect = lower value",0.944
same,normalized growth,"locus YMR058W, strain fet3, stronger effect = lower value",0.953
same,normalized growth,"locus YMR125W, strain sto1, stronger effect = lower value",0.979
same,normalized growth,"locus YMR129W, stronger effect = lower value",0.998
same,normalized growth,"locus YMR205C, strain PFK2, stronger effect = lower value",0.949
same,normalized growth,"locus YMR231W, strain pep5, stronger effect = lower value",0.984
same,normalized growth,"locus YNL071W, strain lat1, stronger effect = lower value",0.981
same,normalized growth,"locus YNL183C, strain NPR1, stronger effect = lower value",0.773 (active)
same,normalized growth,"locus YNL209W, strain ssb2, stronger effect = lower value",0.981
same,normalized growth,"locus YNL248C, strain rpa49, stronger effect = lower value",0.957
same,normalized growth,"locus YNL322C, strain KRE1 (second series), stronger effect = lower value",0.941
same,normalized growth,"locus YNR049C, strain mso1, stronger effect = lower value",0.959
same,normalized growth,"locus YOR001W, strain rrp6, stronger effect = lower value",0.982
same,normalized growth,"locus YOR070C, strain gyp1, stronger effect = lower value",0.981
same,normalized growth,"locus YOR080W, strain dia2, stronger effect = lower value",0.961
same,normalized growth,"locus YOR083W, strain WHI5, stronger effect = lower value",0.965
same,normalized growth,"locus YOR106W, strain vam3, stronger effect = lower value",0.926
same,normalized growth,"locus YOR231W, strain MKK1, stronger effect = lower value",0.792 (active)
same,normalized growth,"locus YOR265W, strain rbl2, stronger effect = lower value",0.98
same,normalized growth,"locus YOR270C, strain vph1, stronger effect = lower value",0.973
same,normalized growth,"locus YOR290C, strain snf2, stronger effect = lower value",0.917
same,normalized growth,"locus YPL051W, strain arl3, stronger effect = lower value",0.97
same,normalized growth,"locus YPL078C, strain atp4, stronger effect = lower value",0.966
same,normalized growth,"locus YPL106C, strain sse1, stronger effect = lower value",0.977
same,normalized growth,"locus YPL240C, strain hsp82, stronger effect = lower value",0.982
same,normalized growth,"locus YPL256C, strain CLN2, stronger effect = lower value",0.773 (active)
